The text below walks through data of PubChem BioAssay AID2796 (The Scripps Research Institute Molecular Screening Center, 2010).

In all, about 320,000 compounds went through this assay and about 8,000 (2.5%) were called active. The sample holds actives, similar compounds and a random draw of the others, so the mix is not that of the screen. Cut-off read from the data, not from the text of the source: active = activation above about 47%; inactive = the rest.

Aryl hydrocarbon receptor (Homo sapiens), sequence (P35869 whole entry, looked up): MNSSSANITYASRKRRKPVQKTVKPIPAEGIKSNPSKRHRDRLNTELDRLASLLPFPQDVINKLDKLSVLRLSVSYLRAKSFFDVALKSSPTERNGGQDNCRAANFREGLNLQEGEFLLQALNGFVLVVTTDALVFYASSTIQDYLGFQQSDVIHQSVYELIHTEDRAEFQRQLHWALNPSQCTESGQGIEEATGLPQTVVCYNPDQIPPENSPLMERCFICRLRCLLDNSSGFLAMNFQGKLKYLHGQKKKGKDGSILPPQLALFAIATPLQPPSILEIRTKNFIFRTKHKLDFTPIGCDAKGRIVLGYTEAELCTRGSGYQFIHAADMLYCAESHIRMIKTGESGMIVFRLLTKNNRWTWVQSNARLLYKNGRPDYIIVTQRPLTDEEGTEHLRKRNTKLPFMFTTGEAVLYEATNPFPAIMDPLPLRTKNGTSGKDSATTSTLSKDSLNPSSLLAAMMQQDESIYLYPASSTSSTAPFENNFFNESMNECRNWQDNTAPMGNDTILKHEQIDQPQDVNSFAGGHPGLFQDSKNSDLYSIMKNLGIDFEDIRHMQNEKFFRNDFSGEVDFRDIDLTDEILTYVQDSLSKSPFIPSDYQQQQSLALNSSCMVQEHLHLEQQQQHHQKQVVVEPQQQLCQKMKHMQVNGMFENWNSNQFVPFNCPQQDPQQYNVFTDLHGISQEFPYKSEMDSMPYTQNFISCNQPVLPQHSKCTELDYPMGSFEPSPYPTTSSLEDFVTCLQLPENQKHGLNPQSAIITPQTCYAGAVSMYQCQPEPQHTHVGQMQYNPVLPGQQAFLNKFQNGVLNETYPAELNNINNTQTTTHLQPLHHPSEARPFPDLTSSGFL

This test concerns the target Aryl hydrocarbon receptor (Homo sapiens) (UniProt P35869). Put plainly: AHR activators, primary screen, cell-based, luminescence, luciferase reporter, human (AID 2796).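 Note: 0% = vehicle wells and 100% = reference agonist.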 The note with it: AHR-responsive luciferase reporter cells, at 5 µM, stronger effect = higher value. (In general: In a reporter assay the amount or activity of a reporter protein is the signal.)
On to `O=C(Nc1ccc(C2CC2(Cl)Cl)cc1)c1cccc([N+](=O)[O-])c1` (stereo not given), for which the activation is 96.3% (active).
With `CN1CCN(S(=O)(=O)c2cccc(C(=O)Nc3sccc3C#N)c2)CC1`, the activation was 3.96% (inactive).
Take `COc1ccc(/C=N/Nc2ccccc2C(=O)O)cc1`: the activation was 3.83% (inactive).
Consider `Cc1nc(Cl)c2oc3ccccc3c2n1`, for which the activation was 4.72% (inactive).
For `O=C(NC1CC1)C1=C[C@H](c2c[nH]c3ccccc23)C[C@H](OCc2ccc(CO)cc2)O1`, the activation was 135% (active).
On to `COc1cc(C(=O)Nc2nccs2)cc(OC)c1OC`, for which the activation was 51.3% (active).
Take `COc1ccc(N2CCN(C(=O)c3ccc(N4CCCCS4(=O)=O)cc3)CC2)cc1`: the activation was 1.84% (inactive).
Take `COc1cccc(-c2nnc(SCCOc3ccc4c(C)cc(=O)oc4c3)o2)c1`: the activation is -2.36% (inactive).
Regarding `Cn1cccc1C(=O)NC(=O)COC(=O)Cc1coc2ccc3ccccc3c12`, the activation is 16.2% (inactive).
For `COc1ccc(NC(=O)CSc2nnc(C3CC3)n2C)cc1S(=O)(=O)N1CCCCC1`, the activation is -0.33% (inactive).
The result for `COc1ccc(NC(=O)C2=C(C)NC(=O)NC2c2ccccc2[N+](=O)[O-])cc1` (stereo not given) reads 2.47% (inactive); that for `Cc1nn(Cc2ccccc2)c(C)c1C(=O)NCCCN1CCCC1=O`, 2.56% (inactive).
The value for `CN1c2ccc([N+](=O)[O-])cc2C(C)(C)C12C=Cc1cc(C(=O)O)ccc1O2` (stereo not given) was 0.9% (inactive).
`CCN(c1ccccc1)S(=O)(=O)c1ccc2[nH]c(=O)[nH]c2c1`: the activation was 7.41% (inactive).
The result for `FC(F)(F)c1ccc(-n2cn[nH]c2=S)cc1` reads -2.71% (inactive).
The value for `COc1cc(/C=N\NC(=O)c2nonc2N)c(OC)cc1Br` was 15.2% (inactive).
Consider `C/C(=N\NC(=O)c1ccc2ccccc2c1)c1cccnc1`, for which the activation is 32.5% (inactive).
Turning to `COC(=O)c1[nH]c2cccc(C)c2c1NC(=O)CN1CCCc2ccccc21`, the activation was 26.4% (inactive).
With `CCN(Cc1nc2ccccc2c(=O)[nH]1)Cc1cc(=O)oc2cc(C)c(C)cc12`, the activation is 0.64% (inactive).
The result for `O=C(c1cc2ccccc2s1)N1CCN(c2ccccn2)CC1` reads 27.8% (inactive); that for `COc1cnc(SCc2ccc(Cl)c(Cl)c2)nc1Cl`, -1.43% (inactive); that for `Nc1ccc(-c2nnc(-c3ccccc3)o2)cc1`, 3.02% (inactive).
Take `CN(CC(=O)Nc1ccc(F)cc1)CC(=O)N1CCCCC1`: the activation is 3.11% (inactive).
Regarding `CN(Cc1ccccc1)C(=O)COC(=O)/C=C/c1ccc2c(c1)OCO2`, the activation was 2.59% (inactive).
Turning to `CC(C)CNC(=O)COC(=O)c1ccccc1OCC(=O)Nc1ccc(Br)cc1`, the activation is -3.8% (inactive).
For `COC(=O)c1ccc(NC(=O)c2cc(Cl)ccc2OC)cc1`, the activation is 2.68% (inactive).
As to `CN1CCC(CN)(N2CCN(c3ccccc3)CC2)CC1`, the activation is 2.54% (inactive).
The result for `O=C(NC(=S)Nc1ccccc1N1CCCCC1)c1ccc(F)cc1` reads 19.9% (inactive); that for `CCC(C)NCC(=O)Nc1ccc([N+](=O)[O-])cc1C(=O)Nc1ccccc1F` (stereo not given), 104% (active); that for `COc1cc(OC)c(N2CC(C(=O)Nc3cc(Cl)ccc3N3CCOCC3)CC2=O)cc1Cl` (stereo not given), -0.04% (inactive).
For the compound `Cc1nc2ccccc2c(=O)n1NC(=O)c1ccccc1`, the activation was -1.87% (inactive).
Take `Cc1ccc(C2(C(F)(F)F)N=C3Sc4cc(C)cc(C)c4N3C(=O)N2)cc1` (stereo not given): the activation was 70.8% (active).
For the compound `COc1cccc(NC(=O)NCCN2CCCCC2)c1`, the activation was 2.06% (inactive).
Consider `Cc1ccc(S(=O)(=O)CCC(=O)OCC(=O)NCCc2ccc(S(N)(=O)=O)cc2)cc1`, for which the activation was -0.33% (inactive).
As to `CC(=O)Nc1ccc(NC(=O)CCN2C(=O)C3CC=CCC3C2=O)cc1` (stereo not given), the activation is -0.48% (inactive).
The value for `O=C(O)c1ccccc1-c1ccccc1C(=O)NCCc1ccccc1` was -1.22% (inactive); that for `CCOC(=O)N1CCN(C(=O)c2ccc3nc4cc(Cl)ccc4c(=O)n3c2)CC1` was 5.36% (inactive).
For the compound `COc1ccccc1C(=O)Nn1c(-c2cccs2)nc2ccccc2c1=O`, the activation is 13.9% (inactive).
The result for `O=C(O)c1ccccc1C(=O)Nc1nc(-c2ccccc2)cs1` reads 1.84% (inactive).
The value for `CC(C)N(Cc1nnc(-c2ccccc2Br)o1)C(=O)c1cc(Cl)nc2ccccc12` was 18.6% (inactive); that for `CC(C)C(=O)Nc1ccc2c(c1)oc1ccccc12` was 60.8% (active); that for `Cc1ccc(NS(=O)(=O)c2c(C)[nH]c(=O)[nH]c2=O)cc1C` was -2.23% (inactive).
The value for `N#CCC(=O)NC(=O)NCC1CC1` was 3.61% (inactive); that for `O=C(Nc1cccnc1)c1ccc2c(c1)OCO2` was 51.4% (active); that for `O=C(COC(=O)/C=C/c1cccc(Cl)c1)NCc1cccs1` was 1.89% (inactive).
In the case of `CN(C)S(=O)(=O)c1ccc(NC(=O)COC(=O)c2n[nH]c3ccccc23)cc1`, the activation was 6.56% (inactive).
The result for `COc1ccc(CCNc2nc(-c3cccc(NC(C)=O)c3)cs2)cc1OC` reads 59% (active); that for `O=C(Nc1ccccc1)Nc1nc2ccccc2s1`, 74.5% (active); that for `CS(=O)(=O)c1ccc2nc(NC(=O)c3ccc(Cl)nc3)sc2c1`, -5.2% (inactive).
As for `Cc1ccc(-c2nc3ccccc3[nH]2)cc1N`, the activation is 47.4% (active).
With `CCC(C)NC(=O)C1c2ccccc2C(=O)N1Cc1ccccc1` (stereo not given), the activation is 0.97% (inactive).
`Cn1c(=O)c(C(=O)Nc2ncccn2)c(O)c2ccccc21`: the activation is 66.7% (active).
For the compound `COc1ccc(C)cc1-n1nnnc1SCc1nc2ccccc2c(=O)[nH]1`, the activation was 24.9% (inactive).
In the case of `CCN(CC(=O)NC1CCS(=O)(=O)C1)c1nc(-c2cccnc2)nc2ccccc12` (stereo not given), the activation was 1.86% (inactive).
For `O=C(CCC(=O)N/N=C/c1ccc(Br)o1)N/N=C/c1ccc(Br)o1`, the activation is 4.48% (inactive).
As for `Cc1cnc(C(=O)OCC(=O)Nc2ccc(Cl)cc2Cl)cn1`, the activation was 2.01% (inactive).
For the compound `O=C(COc1ccccc1F)Nc1nc(-c2ccccn2)cs1`, the activation was 12.4% (inactive).
In the case of `Cc1nc2sc(C(=O)c3ccccc3)c(N)c2c2c1CCCC2`, the activation was 85.3% (active).
The value for `Cc1nc(NC(CC(C)C)C(=O)O)c2nc(C)oc2n1` (stereo not given) was 1.08% (inactive).
Turning to `CCOc1ccc(CN2CCN(CCCc3ccccc3)C(CCO)C2)cc1` (stereo not given), the activation is 0.01% (inactive).
